# From PubChem BioAssay (NCATS)
# Results filed as inconclusive are left out. Where a call stands in place of a potency, no number is given. Active and inactive are the calls of the source. Unless noted, the call rests on the fitted dose curve; in most records, active means well fitted curve in the direction sought with a large enough effect; inconclusive means small, poorly fitted or top-dose-only effect, or another doubt; inactive means no such curve, though single readings can be large; an effect the other way counts as inactive or inconclusive.
# Assays:
# [1] = tested on: Zika virus NS2B-NS3 protease; assay: Primary screen GU AMC qHTS for Zika virus inhibitors (AID 1347154); further: nearly all actives have a fitted effect of over 70% in size
# Summary of the method: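 Unlinked Zika NS2B hydrophilic domain–NS3 protease complex at 25 nM in 10 mM Tris-HCl pH 8.0, 0.01% Tween 20, with an AMC peptide substrate. Fluorescence change (340/450 nm) over 15 min at room temperature, normalized to controls, fitted to 4-parameter Hill.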
# [2] = Confirmatory screen GU Rhodamine qHTS for Zika virus inhibitors qHTS (AID 1347157); further: nearly all actives have a fitted effect of over 70% in size
# Summary of the method: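 Buffer 10 mM Tris-HCl pH 8.0, 0.01% Tween 20. Unlinked protease 25 nM; compound preincubation 15 min, RT, protected from light. Substrate Rhod110, 1.5 microM; ~15% conversion in 15 min.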
# [3] = Tertiary RLuc qRT-PCR qHTS assay for Zika virus inhibitors (AID 1347169); further: top concentration of the series differs between compounds; nearly all actives have a fitted effect of over 55% in size
# Summary of the method: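 Orthogonal cell-based infection assay using recombinant ZIKV-RLuc (Cambodian) in Vero cells; compound added prior to virus at MOI 1-2. Incubation lasts 48-72 hrs at 37 degrees C before live-cell Renilla substrate is added and luminescence measured.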
# [4] = Primary qHTS for small molecule stabilizers of the endoplasmic reticulum resident proteome: Secreted ER Calcium Modulated Protein (SERCaMP) assay (AID 1508630)
# Summary of the method: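 GLuc-SERCaMP-expressing SH-SY5Y cells, pretreated 16 h with compound, are challenged with thapsigargin to empty ER calcium stores; after 4 h, coelenterazine is added directly to the medium and luminescence is imaged.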
# [5] = AP1 Signaling Pathway (AID 357; active means well fitted curve in either direction with a large enough effect, not every such curve was filed as active;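 further: ME-180 reporter cells stimulated with EGF at its EC50 level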); conditions: ME-180 AP-1-bla reporter, EGF-induced, beta-lactamase ratio, 5 h; at 38 µM (top of the series)
# Summary of the method: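 Titration-series screen for positive or negative modulators of EC50 EGF-induced signaling in ME-180 cells carrying an AP-1-driven beta-lactamase reporter. After 5 hours at 37 degrees Celsius, CCF4 460nm/530nm emission ratio gave %Activity; AC50 values derived.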
# [6] = biological target: Cytochrome P450 1A2 (Homo sapiens) (UniProt P05177); assay: p450-cyp1a2 (AID 410; calls by dose curve)
# Summary of the method: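 20nM CYP1A2 with 100uM Luciferin-ME (at Km) in 100mM KPO4; compound preincubated 10 min, NADPH regeneration added, 60 min at room temperature. Luciferin quantified by luminescence after detection reagent; normalized to 57 uM furafylline.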
# [7] = NFAT Signaling Pathway (AID 444; active means well fitted curve in either direction with a large enough effect, not every such curve was filed as active;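 further: carbachol stimulus at about its EC50 of 1 µM final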); conditions: Jurkat NFAT-bla M1, carbachol, beta-lactamase ratio, 5 h; at 38 µM (top of the series)
# Summary of the method: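 Jurkat cells with NFAT-driven β-lactamase reporter and co-expressed M1 receptor, stimulated with carbachol (final 1 uM, ~EC50), compound titration, 5 h at 37 °C. CCF4 loaded 1 h at RT; 460/530 nm ratio gave %activity and AC50.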
# [8] = Stat Signaling Pathway (AID 446; active means well fitted curve in either direction with a large enough effect, not every such curve was filed as active;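 further: ME-180 cervical cancer cells given 40 pM IL-6 alongside compound; SIE-controlled beta-lactamase reporter measured as 460/530 nm FRET emission ratio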); conditions: ME-180 SIE beta-lactamase reporter, IL-6 stimulated, 5 h; at 38 µM (top of the series)
# Summary of the method: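 Reporter line: ME-180 cervical carcinoma, SIE-beta-lactamase. Treatment: compound with 40 pM IL-6, 5 hrs, 37 C, in low-serum OPTI-MEM with 10 mM HEPES pH 7.3. Detection: 460/530 nm fluorescence.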
# [9] = biological target: Glucocorticoid receptor (Homo sapiens) (UniProt P04150); assay: GR-GFP Redistribution (AID 450;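 active means compounds whose dose series gives a full or clear partial fitted curve of increased nuclear translocation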; further: potency means the concentration at half of the fitted maximal effect); conditions: U2OS GR-GFP nuclear translocation, laser cytometry, 2 h
# [10] = biological target: Glucocorticoid receptor (Homo sapiens) (UniProt P04150); assay: GR-EFC Redistribution (AID 451; calls by dose curve; further: potency means the concentration at half of the fitted maximal effect); conditions: CHO-K1 GR-EFC translocation, beta-gal luminescence, 2 h
# Summary of the method: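 CHO-K1 cells expressing nuclear EA and GR-ED fragments of b-gal; compounds titrated up to 46 uM final, 2 h at 37 C. GR nuclear translocation read as complemented b-gal luminescence after 1 h RT detection.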
# [11] = biological target: 3',5'-cyclic-AMP phosphodiesterase 4B (Homo sapiens) (UniProt Q07343); assay: qHTS Assay for Inhibitors of PDE-IV (AID 607; active means well fitted activation curve with a large enough effect in the main read-out, with a control signal flat, not every such curve was filed as active)
# Summary of the method: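 Cell-based read-out of cAMP via a modified cyclic nucleotide-gated channel and membrane potential dye (535/590 nm) in HEK293 cells expressing PDE4 endogenously. Compounds tested up to 22.9 uM final; 100 uM RO 20-1724 reference.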
# [12] = biological target: Guanine nucleotide-binding protein G(i) subunit alpha-1 (Homo sapiens) (UniProt P63096); assay: qHTS Assay for Inhibitors of RGS12 GoLoco Motif Activity (Green Fluorophore) (AID 879);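 further: negative values mean loss of peptide binding seen as reduced polarization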
# Summary of the method: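 Fluorescence polarization assay: 50 nM Gαi1 with 10 nM FITC-labeled RGS12 GoLoco peptide in 10 mM Tris pH 7.5, 150 mM NaCl, 0.1 mM GDP, 0.05% NP40, 10 min at room temperature with compound.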
# [13] = biological target: Cytochrome P450 2C9 (Homo sapiens) (UniProt P11712); assay: qHTS Assay for Inhibitors and Substrates of Cytochrome P450 2C9 (AID 883); further: nearly all actives have a fitted effect of over 60% in size
# Summary of the method: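 Signal: luciferase luminescence reporting luciferin produced by CYP2C9. Conditions: 10nM enzyme, Luciferin-H 100uM at KM, 25mM KPO4, 37C, 60 min NADPH-driven reaction. Reference: 57uM sulphaphenazole as 100% inhibition.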
# [14] = biological target: Cytochrome P450 3A4 (Homo sapiens) (UniProt P08684); assay: qHTS Assay for Activators of Cytochrome P450 3A4 (AID 885); further: nearly all actives have a fitted effect of over 65% in size
# Summary of the method: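 Signal was normalized against complete inhibition by 57 uM ketoconazole. The reaction used 20nM CYP3A4 with 25uM Luciferin-PPXE, 10-min compound preincubation and a 60-min NADPH-supported step at RT.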
# [15] = Confirmation and Secondary Assay for Modulators of Hemoglobin Beta Chain Splicing at IVS2 654 locus (AID 910);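 further: HeLa cells stably carrying EGFP split by mutant beta-globin IVS2-654 intron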
# Summary of the method: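 HeLa cells stably expressing EGFP interrupted by β-globin IVS2-654 intron, seeded overnight in Opti-MEM/2% FCS, then treated 2 days at 37 °C. Restored splicing read as total peak GFP intensity per well by laser scanning cytometry (488 nm excitation, 500–520 nm emission); 500 nM antisense PNA as control.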
# [16] = Confirmation and Secondary Assay for Modulators of Hemoglobin Beta Chain Splicing at IVS2 705 locus (AID 930);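 further: HeLa cells stably expressing the EGFP-705 splicing reporter; GFP fluorescence per well restored by corrected splicing of the IVS2-705 intron in EGFP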
# Summary of the method: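 HeLa cells stably carrying EGFP interrupted by mutant beta-globin intron 2 (IVS2-705) treated 2 days at 37C with compound; 500 nM antisense PNA as control. Correct splicing read as total peak GFP intensity per well by laser-scanning cytometry.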
# [17] = biological target: Pyruvate kinase (Leishmania mexicana) (UniProt Q27686); assay: qHTS Validation Assay for Inhibitors of Leishmania Mexicana Pyruvate Kinase (AID 945)
# Summary of the method: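 Eight-point qHTS titrations in triplicate, data normalized to DMSO neutral control. Reaction: 0.2 nM LmPYK E451W mutant, 0.5 mM PEP, 0.1 mM ADP, 7 mM MgCl2, pH 7.2, one hour at room temperature; luminescent ATP detection.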
# [18] = biological target: Pyruvate kinase PKM (Homo sapiens) (UniProt P14618); assay: qHTS Assay for Activators of Human Muscle Pyruvate Kinase (AID 954; active means well fitted curve in the direction sought with a large enough effect, not every such curve was filed as active)
# Summary of the method: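 Human PKM2 activity is measured as ATP generation, detected by luciferase-coupled luminescence. The enzyme (0.1 nM) acts on 0.5 mM PEP and 0.1 mM ADP for 1 h at ambient temperature; data are normalized to uninhibited and full-inhibition wells.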
# [19] = biological target: Alpha-galactosidase A (Homo sapiens) (UniProt P06280); assay: Counterscreen for Glucocerebrosidase Inhibitors: qHTS Assay for Human alpha-Galactosidase at pH 4.5 (AID 992)
# Summary of the method: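 Quantitative HTS: compounds tested from 0.7 nM up to 77 uM against 2 nM enzyme with 80 uM 4-MU alpha-D-galactopyranoside. The 20 min room-temperature reaction is stopped with 1M NaOH/1M glycine, pH 10.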
# [20] = biological target: alpha-glucosidase (Oryza sativa, rice) (UniProt Q653V4); assay: Counterscreen for Glucocerebrosidase Inhibitors: qHTS Assay for Rice alpha-Glucosidase at pH 5.0 (AID 997)
# Summary of the method: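 Rice alpha-glucosidase (4 nM final) with 400 uM 4-methylumbelliferyl-alpha-D-glucopyranoside in citrate buffer pH 5.0, 20 min at room temperature, stopped at pH 10; fluorescence 365/440 nm, compounds 0.7 nM–77 uM, AC50 from Hill fits.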
# [21] = qHTS Assay for Lipid Storage Modulators (AID 1519; calls by dose curve); conditions: Drosophila S3 cells, BODIPY lipid droplet/cell ratio, laser cytometry, cells loaded with oleic acid
# Summary of the method: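 Cells seeded at 5,000 per well were treated with compounds over a concentration series and loaded with oleic acid (400 uM, as added). Lipid droplet fluorescence (488 nm excitation, 500-530 nm channel) was read by laser-scanning cytometry and normalized to 20 uM Triacsin C.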
# [22] = biological target: DNA dC->dU-editing enzyme APOBEC-3G (Homo sapiens) (UniProt Q9HC16); assay: qHTS for inhibitors of Vif-A3G interactions: Validation (AID 588379)
# Summary of the method: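 HeLa cells stably expressing Vif and A3G-eYFP, 700 cells/well, incubated overnight at 37 deg C, then exposed to compound overnight at 37 deg C. Inhibition of Vif-mediated degradation read as increased yellow fluorescence (Ex 488/Em 500-530) by laser-scanning cytometry.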
# [23] = Counterscreen qHTS for small molecule stabilizers of the endoplasmic reticulum resident proteome: GLuc-NoTag assay (AID 1508627);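 further: SH-SY5Y cells given compound then 100 nM thapsigargin to empty ER calcium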
# Summary of the method: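 SH-SY5Y cells stably expressing constitutively secreted GLuc without SERCaMP tag, exposed to compound for 19 hr, then to 100 nM thapsigargin for 4 hr at 37C. Medium luciferase was read by coelenterazine luminescence without lysis.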
# [24] = Confirmatory qHTS for small molecule stabilizers of the endoplasmic reticulum resident proteome: Secreted ER Calcium Modulated Protein (SERCaMP) assay (AID 1508628); further: nearly all actives have a fitted effect of over 40% in size; further: potency means the concentration at half of the fitted maximal effect
# Summary of the method: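 SH-SY5Y cells stably expressing GLuc-SERCaMP, treated 16 h with compound (primary 1.53, 7.67, 38.3 uM; confirmation 11 concentrations, up to 76.6 uM), then 100 nM thapsigargin for 4 h. Secreted Gaussia luciferase in medium read by coelenterazine luminescence.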
# [25] = biological target: Mitogen-activated protein kinase 10 (Mus musculus) (UniProt Q61831); assay: JNK3 AlphaScreen Assay (AID 530; active means well fitted curve in either direction with a large enough effect, not every such curve was filed as active;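 further: kinase came from lysate of stimulated human HepG2 cells; signal reports phosphorylation of biotinylated GST-cJun 1-79 at Ser73 with 10 µM ATP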)
# Summary of the method: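 Pre-activated (IL-1β/TNFα) JNK3 in HepG2 lysates phosphorylates biotin-GST-cJun(1-79), 10 uM ATP; anti-phospho-cJun(Ser73) AlphaScreen read at room temperature, pH 7.6 Tris buffer. Compounds pre-incubated 15 min as titrations.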
# [26] = Cell Viability qHTS for small molecule stabilizers of the endoplasmic reticulum resident proteome (AID 1508629); conditions: cell viability counter-screen, 100 nM thapsigargin for final 4 h;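 further: human SH-SY5Y neuroblastoma cells carrying the GLuc-SERCaMP reporter; compound exposure about 46 h in total before the viability read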
# Glucocorticoid receptor (Homo sapiens), sequence (P04150 whole entry, looked up, the tested form may be a part): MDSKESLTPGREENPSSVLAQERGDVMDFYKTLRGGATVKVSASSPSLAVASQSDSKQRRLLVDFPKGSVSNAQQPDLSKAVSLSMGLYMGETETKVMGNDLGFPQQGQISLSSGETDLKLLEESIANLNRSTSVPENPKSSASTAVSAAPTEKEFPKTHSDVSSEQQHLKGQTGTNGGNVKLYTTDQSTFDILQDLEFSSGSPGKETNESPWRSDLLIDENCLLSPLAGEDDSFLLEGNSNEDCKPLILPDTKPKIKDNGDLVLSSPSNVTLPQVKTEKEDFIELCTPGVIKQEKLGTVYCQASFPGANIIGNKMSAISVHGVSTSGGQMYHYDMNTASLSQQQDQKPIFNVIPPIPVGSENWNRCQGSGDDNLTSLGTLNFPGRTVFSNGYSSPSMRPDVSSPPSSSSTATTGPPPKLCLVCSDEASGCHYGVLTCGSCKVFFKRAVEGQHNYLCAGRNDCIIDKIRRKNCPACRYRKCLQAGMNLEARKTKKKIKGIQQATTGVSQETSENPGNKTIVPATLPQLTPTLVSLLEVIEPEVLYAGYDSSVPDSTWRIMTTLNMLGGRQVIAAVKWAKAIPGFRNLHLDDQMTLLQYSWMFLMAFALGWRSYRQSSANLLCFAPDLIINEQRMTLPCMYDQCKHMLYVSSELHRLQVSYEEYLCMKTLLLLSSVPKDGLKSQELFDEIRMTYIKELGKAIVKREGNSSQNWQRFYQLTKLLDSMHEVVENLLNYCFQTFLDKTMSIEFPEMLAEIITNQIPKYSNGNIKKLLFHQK
# 3',5'-cyclic-AMP phosphodiesterase 4B (Homo sapiens), sequence (Q07343 whole entry, looked up): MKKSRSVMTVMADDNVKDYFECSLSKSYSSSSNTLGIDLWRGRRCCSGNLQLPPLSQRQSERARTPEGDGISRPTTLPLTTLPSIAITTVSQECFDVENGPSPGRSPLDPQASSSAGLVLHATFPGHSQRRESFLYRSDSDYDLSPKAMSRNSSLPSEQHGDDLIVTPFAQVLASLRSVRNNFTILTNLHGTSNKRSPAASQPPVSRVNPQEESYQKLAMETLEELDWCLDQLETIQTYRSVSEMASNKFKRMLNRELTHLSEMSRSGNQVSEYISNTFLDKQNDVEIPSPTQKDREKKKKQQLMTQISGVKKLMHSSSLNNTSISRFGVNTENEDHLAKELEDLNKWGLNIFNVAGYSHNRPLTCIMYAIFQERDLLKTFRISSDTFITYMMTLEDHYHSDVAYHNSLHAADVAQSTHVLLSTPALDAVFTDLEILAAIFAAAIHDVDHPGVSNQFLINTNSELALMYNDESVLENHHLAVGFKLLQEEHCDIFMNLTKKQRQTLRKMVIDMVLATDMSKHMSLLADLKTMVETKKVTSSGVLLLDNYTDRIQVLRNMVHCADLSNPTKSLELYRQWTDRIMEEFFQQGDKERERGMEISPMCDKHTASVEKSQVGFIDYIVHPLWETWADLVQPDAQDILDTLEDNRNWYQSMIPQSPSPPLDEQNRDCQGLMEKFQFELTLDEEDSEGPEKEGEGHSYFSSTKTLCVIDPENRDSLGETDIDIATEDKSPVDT
# Cytochrome P450 1A2 (Homo sapiens), sequence (P05177 whole entry, looked up): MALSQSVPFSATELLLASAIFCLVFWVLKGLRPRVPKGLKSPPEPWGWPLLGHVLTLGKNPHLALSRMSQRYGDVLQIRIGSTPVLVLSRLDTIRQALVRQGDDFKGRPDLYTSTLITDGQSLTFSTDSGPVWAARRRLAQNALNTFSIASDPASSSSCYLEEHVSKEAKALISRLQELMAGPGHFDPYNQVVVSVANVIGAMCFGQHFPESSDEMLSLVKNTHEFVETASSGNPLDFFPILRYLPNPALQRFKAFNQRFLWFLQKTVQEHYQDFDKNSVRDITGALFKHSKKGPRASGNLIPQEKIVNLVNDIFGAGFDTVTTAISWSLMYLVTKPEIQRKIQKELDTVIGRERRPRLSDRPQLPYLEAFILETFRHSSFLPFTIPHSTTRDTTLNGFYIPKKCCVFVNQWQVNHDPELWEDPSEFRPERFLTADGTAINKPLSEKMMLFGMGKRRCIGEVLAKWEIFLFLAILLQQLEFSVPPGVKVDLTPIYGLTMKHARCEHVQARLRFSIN
# DNA dC->dU-editing enzyme APOBEC-3G (Homo sapiens), sequence (Q9HC16 whole entry, looked up): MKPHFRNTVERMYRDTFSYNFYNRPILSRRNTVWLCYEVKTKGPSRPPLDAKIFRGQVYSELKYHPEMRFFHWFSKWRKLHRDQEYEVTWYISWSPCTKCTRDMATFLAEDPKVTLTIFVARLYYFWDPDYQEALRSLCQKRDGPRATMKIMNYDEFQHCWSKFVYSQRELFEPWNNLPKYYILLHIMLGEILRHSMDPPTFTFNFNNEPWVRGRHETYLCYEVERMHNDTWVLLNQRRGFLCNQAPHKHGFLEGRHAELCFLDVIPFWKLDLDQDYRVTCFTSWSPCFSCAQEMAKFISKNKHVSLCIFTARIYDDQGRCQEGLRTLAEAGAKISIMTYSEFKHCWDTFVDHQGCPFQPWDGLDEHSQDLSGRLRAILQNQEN
# Cytochrome P450 2C9 (Homo sapiens), sequence (P11712 whole entry, looked up): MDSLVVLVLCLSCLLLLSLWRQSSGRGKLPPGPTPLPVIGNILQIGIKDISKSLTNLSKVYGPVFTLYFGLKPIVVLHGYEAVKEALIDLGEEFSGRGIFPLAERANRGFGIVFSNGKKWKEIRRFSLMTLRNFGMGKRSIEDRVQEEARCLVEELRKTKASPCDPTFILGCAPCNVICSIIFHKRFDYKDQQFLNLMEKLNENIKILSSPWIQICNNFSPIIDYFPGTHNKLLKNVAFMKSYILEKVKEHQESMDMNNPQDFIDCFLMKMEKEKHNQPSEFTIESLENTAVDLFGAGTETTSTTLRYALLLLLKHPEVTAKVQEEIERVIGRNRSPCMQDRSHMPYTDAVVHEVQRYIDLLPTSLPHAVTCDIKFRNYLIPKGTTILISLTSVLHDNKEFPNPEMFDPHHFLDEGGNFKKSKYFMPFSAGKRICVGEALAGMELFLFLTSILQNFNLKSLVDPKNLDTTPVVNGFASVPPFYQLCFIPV
# Cytochrome P450 3A4 (Homo sapiens), sequence (P08684 whole entry, looked up): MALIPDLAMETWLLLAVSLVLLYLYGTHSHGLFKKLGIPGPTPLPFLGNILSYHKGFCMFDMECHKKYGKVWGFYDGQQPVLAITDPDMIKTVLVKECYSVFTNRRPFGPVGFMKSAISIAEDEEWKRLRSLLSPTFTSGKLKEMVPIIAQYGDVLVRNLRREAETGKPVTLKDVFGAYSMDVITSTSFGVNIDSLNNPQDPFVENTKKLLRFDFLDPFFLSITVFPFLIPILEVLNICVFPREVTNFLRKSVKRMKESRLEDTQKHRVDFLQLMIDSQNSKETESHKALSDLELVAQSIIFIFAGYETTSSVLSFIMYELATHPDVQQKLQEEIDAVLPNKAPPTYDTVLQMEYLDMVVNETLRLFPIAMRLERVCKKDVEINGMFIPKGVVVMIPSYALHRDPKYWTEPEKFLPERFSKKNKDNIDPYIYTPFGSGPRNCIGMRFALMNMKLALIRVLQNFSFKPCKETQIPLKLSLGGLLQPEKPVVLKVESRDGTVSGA
# Pyruvate kinase (Leishmania mexicana), sequence (Q27686 2-499 E452W): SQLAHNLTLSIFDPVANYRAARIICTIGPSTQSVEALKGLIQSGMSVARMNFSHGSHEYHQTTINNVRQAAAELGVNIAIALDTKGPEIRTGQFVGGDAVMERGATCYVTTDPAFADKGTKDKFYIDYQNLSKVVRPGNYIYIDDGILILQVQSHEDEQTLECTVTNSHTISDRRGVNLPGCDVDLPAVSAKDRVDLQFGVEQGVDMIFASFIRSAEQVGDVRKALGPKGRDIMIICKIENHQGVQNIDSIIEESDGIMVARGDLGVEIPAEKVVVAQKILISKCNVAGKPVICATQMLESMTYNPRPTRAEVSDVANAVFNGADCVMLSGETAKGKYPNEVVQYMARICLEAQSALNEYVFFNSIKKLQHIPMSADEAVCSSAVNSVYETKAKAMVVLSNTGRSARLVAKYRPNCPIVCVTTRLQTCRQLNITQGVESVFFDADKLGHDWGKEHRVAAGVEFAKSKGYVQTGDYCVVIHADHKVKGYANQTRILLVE
# Guanine nucleotide-binding protein G(i) subunit alpha-1 (Homo sapiens), sequence (P63096 whole entry, looked up): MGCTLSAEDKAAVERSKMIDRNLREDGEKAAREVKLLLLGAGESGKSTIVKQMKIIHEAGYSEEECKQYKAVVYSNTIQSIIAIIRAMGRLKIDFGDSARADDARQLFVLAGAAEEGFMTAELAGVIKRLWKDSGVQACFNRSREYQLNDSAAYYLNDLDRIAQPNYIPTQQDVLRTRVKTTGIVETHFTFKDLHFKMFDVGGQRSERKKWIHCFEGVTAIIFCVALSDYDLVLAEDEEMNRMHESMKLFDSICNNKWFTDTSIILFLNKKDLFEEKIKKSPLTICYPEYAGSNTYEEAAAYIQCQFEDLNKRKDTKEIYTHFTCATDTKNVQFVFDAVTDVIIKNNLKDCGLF
# Pyruvate kinase PKM (Homo sapiens), sequence (P14618 whole entry, looked up): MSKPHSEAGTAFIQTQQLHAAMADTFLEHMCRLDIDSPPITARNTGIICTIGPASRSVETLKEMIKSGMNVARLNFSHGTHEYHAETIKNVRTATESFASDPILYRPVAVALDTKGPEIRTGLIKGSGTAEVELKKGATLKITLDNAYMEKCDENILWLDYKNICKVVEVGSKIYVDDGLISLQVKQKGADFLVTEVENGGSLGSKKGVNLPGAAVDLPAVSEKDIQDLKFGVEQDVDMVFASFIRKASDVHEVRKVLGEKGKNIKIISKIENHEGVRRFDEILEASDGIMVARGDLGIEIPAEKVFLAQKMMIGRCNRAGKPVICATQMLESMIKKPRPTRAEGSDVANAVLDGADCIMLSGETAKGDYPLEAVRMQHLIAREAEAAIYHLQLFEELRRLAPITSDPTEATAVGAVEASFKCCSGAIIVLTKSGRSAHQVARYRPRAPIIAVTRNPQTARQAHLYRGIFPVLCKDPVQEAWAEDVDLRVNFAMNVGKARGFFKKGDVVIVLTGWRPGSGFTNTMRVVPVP
compound,measurement,setting,value
C=CC1CN2CCC1C[C@H]2C(O)c1ccnc2ccc(OC)cc12 (stereo partly specified),Potency,[1],inactive
Cc1cc(=O)c2c(O)c3c(O)cc(O)c4c5c(O)cc(O)c6c(O)c7c(=O)cc(C)c8c1c2c(c34)c(c65)c78,Potency,[1],inactive
same,Potency,[2],inactive
same,Potency,[3],inactive
same,Potency,[4],inactive
Oc1cc2c(cc1O)[C@H](c1ccccc1)CNCC2,"activity change, negative = inhibition",[5],-11.5% (inactive)
same,Potency,[6],inactive
same,"activity change, negative = inhibition",[7],-1.81% (inactive)
same,"activity, negative = inhibition",[8],0.446% (inactive)
same,Potency,[9],> 46 µM (inactive)
same,Potency,[10],> 46 µM (inactive)
same,Potency,[11],inactive
same,outcome,[12],inactive
same,Potency,[13],inactive
same,Potency,[14],inactive
same,outcome,[15],inactive
same,outcome,[16],inactive
same,Potency,[17],inactive
same,outcome,[18],inactive
same,outcome,[19],inactive
same,outcome,[20],inactive
same,"activity change, negative = inhibition",[21]; at 57.5 µM (top of the series),-0.123% (inactive)
same,max response,[21]; measured here: cell count channel max response,4.46%
same,max response,[21]; measured here: lipid channel max response,3.98%
same,Potency,[22],inactive
same,Potency,[1],inactive
same,Potency,[23],inactive
same,Potency,[24],inactive
CN1C[C@H](C(=O)N[C@]2(C)O[C@@]3(O)[C@H]4CCCN4C(=O)[C@H](Cc4ccccc4)N3C2=O)C[C@H]2c3cccc4[nH]cc(c34)C[C@@H]21,Potency,[9],> 46 µM (inactive)
same,Potency,[10],> 46 µM (inactive)
same,Potency,[25],inactive
same,Potency,[22],inactive
same,Potency,[1],inactive
same,Potency,[23],inactive
same,Potency,[24],25.1 µM (active)
same,max response,[26],18% (inactive)
